# Laboratory results from the supplement of paper PMC7695840.
# Legend:
# [1] = test system: Staphylococcus aureus MW2 delta-mecA (mecA-); experiment: normalized GFP fluorescence (growth of mecA- strain) (fraction of control range); higher = more growth of mecA- strain; conditions: compound concentration: 150 uM; cefoxitin: subinhibitory; fluorescent label: GFP
# How it was run: (§1)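 Compound at 150 μM (1.5% DMSO) in 1536-well plates received 5 µL/well of pre-induced S. aureus MW2 cells mixed 1:1, gene-carrying with DsRed and gene-deleted with GFP, in LB with a daily-set subinhibitory antibiotic dose, single replicate. After 20 h unshaken at 37 °C, 90% humidity, DsRed (540/590) and GFP (485/520) were measured and scaled per plate between single-strain control medians. Plates with high untreated ratios and rows with DsRed/GFP >10 were excluded.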
# [2] = test system: Staphylococcus aureus MW2 (mecA+); experiment: normalized DsRed fluorescence (growth of mecA+ strain) (fraction of control range); higher = more growth of mecA+ strain; conditions: compound concentration: 150 uM; cefoxitin: subinhibitory; fluorescent label: DsRed
# How it was run: as §1
structure (smiles),measurement,setting,value
CCCc1nn(C)c2c(=O)[nH]c(-c3cc(S(=O)(=O)N4CCN(C)CC4)ccc3OCC)nc12,normalized GFP fluorescence,[1],0.331
same,normalized DsRed fluorescence,[2],0.655
Cc1ccccc1OCC(O)CO (centres undefined),normalized GFP fluorescence,[1],0.392
same,normalized DsRed fluorescence,[2],0.853
CC(C)COCC(CN(Cc1ccccc1)c1ccccc1)N1CCCC1 (centres undefined),normalized GFP fluorescence,[1],0.00856
same,normalized DsRed fluorescence,[2],0.96
N[C@@H](Cc1c[nH]c2ccccc12)C(=O)O,normalized GFP fluorescence,[1],0.368
same,normalized DsRed fluorescence,[2],0.604
S=c1[nH]cnc2nc[nH]c12,normalized GFP fluorescence,[1],0.195
same,normalized DsRed fluorescence,[2],0.762
CC(=O)O[C@@]12CO[C@@H]1C[C@H](O)[C@@]1(C)C(=O)[C@H](O)C3=C(C)[C@@H](OC(=O)[C@H](O)[C@@H](NC(=O)OC(C)(C)C)c4ccccc4)C[C@@](O)([C@@H](OC(=O)c4ccccc4)[C@H]21)C3(C)C [Docetaxel (Taxotere)],normalized GFP fluorescence,[1],0.11
same,normalized DsRed fluorescence,[2],0.768
C[N+](C)(C)C[C@H](O)CC(=O)[O-] [L-carnitine (Levocarnitine)],normalized GFP fluorescence,[1],0.171
same,normalized DsRed fluorescence,[2],0.836
CC1(C)[C@@H](O)CC[C@]2(C)[C@H]3C(=O)C=C4[C@@H]5C[C@@](C)(C(=O)O)CC[C@]5(C)CC[C@@]4(C)[C@]3(C)CC[C@@H]12 [Enoxolone (Glycyrrhetin)],normalized GFP fluorescence,[1],0.0336
same,normalized DsRed fluorescence,[2],0.987
O=C(CCCCCCC(=O)Nc1ccccc1)NO [Vorinostat (SAHA)],normalized GFP fluorescence,[1],0.386
same,normalized DsRed fluorescence,[2],0.944
C=CC[C@@H]1/C=C(\C)C[C@H](C)C[C@H](OC)[C@H]2O[C@@](O)(C(=O)C(=O)N3CCCC[C@H]3C(=O)O[C@H](/C(C)=C/[C@@H]3CC[C@@H](O)[C@H](OC)C3)[C@H](C)[C@@H](O)CC1=O)[C@H](C)C[C@@H]2OC,normalized GFP fluorescence,[1],0.0654
same,normalized DsRed fluorescence,[2],1.59
O=c1[nH]cnc2c1ncn2[C@H]1CC[C@@H](CO)O1 [Didanosine (Videx)],normalized GFP fluorescence,[1],0.446
same,normalized DsRed fluorescence,[2],0.652
CC(C)(C)NC[C@H](O)COc1cccc2c1CCCC2=O,normalized GFP fluorescence,[1],0.401
same,normalized DsRed fluorescence,[2],0.5
CC[C@@]1(O)C(=O)OCc2c1cc1n(c2=O)Cc2cc3c(CN(C)C)c(O)ccc3nc2-1,normalized GFP fluorescence,[1],0.791
same,normalized DsRed fluorescence,[2],0.763
"CC[C@H]1OC(=O)[C@H](C)[C@@H](O[C@H]2C[C@@](C)(OC)[C@@H](O)[C@H](C)O2)[C@H](C)[C@@H](O[C@@H]2O[C@H](C)C[C@H](N(C)C)[C@H]2O)[C@](C)(OC)C[C@@H](C)C(=O)[C@H](C)[C@@H](O)[C@]1(C)O [Clarithromycin (Biaxin, Klacid)]",normalized GFP fluorescence,[1],0.181
same,normalized DsRed fluorescence,[2],0.788
Cc1ncc([N+](=O)[O-])n1CC(C)O (centres undefined) [Secnidazole (Flagentyl)],normalized GFP fluorescence,[1],0.266
same,normalized DsRed fluorescence,[2],0.482
Cc1[nH]c(=O)c(C#N)cc1-c1ccncc1,normalized GFP fluorescence,[1],0.476
same,normalized DsRed fluorescence,[2],0.797
COc1ccccc1OCC(O)CO (centres undefined),normalized GFP fluorescence,[1],0.274
same,normalized DsRed fluorescence,[2],0.991
CN(C)CCc1c[nH]c2ccc(C[C@H]3COC(=O)N3)cc12,normalized GFP fluorescence,[1],0.31
same,normalized DsRed fluorescence,[2],0.962
CNC(=O)c1cc(Oc2ccc(NC(=O)Nc3ccc(Cl)c(C(F)(F)F)c3)c(F)c2)ccn1 [Regorafenib (BAY 73-4506)],normalized GFP fluorescence,[1],0.0128
same,normalized DsRed fluorescence,[2],0.0729
"C[C@H]1[C@H](NC(=O)/C(=N\OC(C)(C)C(=O)O)c2csc(N)n2)C(=O)N1S(=O)(=O)O [Aztreonam (Azactam, Cayston)]",normalized GFP fluorescence,[1],0.136
same,normalized DsRed fluorescence,[2],1.17
N=C(N)N,normalized GFP fluorescence,[1],0.207
same,normalized DsRed fluorescence,[2],0.654
C[C@@H]1[C@H](O)[C@@H](C)/C=C/C=C/C=C/C=C/C=C/C=C/C=C/[C@H](O[C@@H]2O[C@H](C)[C@@H](O)[C@H](N)[C@@H]2O)C[C@@H]2O[C@](O)(C[C@@H](O)C[C@@H](O)[C@H](O)CC[C@@H](O)C[C@@H](O)CC(=O)O[C@H]1C)C[C@H](O)[C@H]2C(=O)O,normalized GFP fluorescence,[1],0.269
same,normalized DsRed fluorescence,[2],0.735
Cc1cc(C#N)cc(C)c1Oc1nc(Nc2ccc(C#N)cc2)nc(N)c1Br [Etravirine (TMC125)],normalized GFP fluorescence,[1],0.423
same,normalized DsRed fluorescence,[2],0.589
CC(C)NCC(O)c1ccc(NS(C)(=O)=O)cc1 (centres undefined),normalized GFP fluorescence,[1],0.417
same,normalized DsRed fluorescence,[2],0.703
CCC1(c2ccccc2)NC(=O)N(C)C1=O (centres undefined),normalized GFP fluorescence,[1],0.794
same,normalized DsRed fluorescence,[2],0.963
CC(C)OC(=O)C(C)(C)Oc1ccc(C(=O)c2ccc(Cl)cc2)cc1,normalized GFP fluorescence,[1],0.203
same,normalized DsRed fluorescence,[2],0.698
C=CC(=O)N1CCC[C@@H](n2nc(-c3ccc(Oc4ccccc4)cc3)c3c(N)ncnc32)C1,normalized GFP fluorescence,[1],0.0101
same,normalized DsRed fluorescence,[2],1.1
C#C[C@]1(O)CC[C@H]2[C@@H]3CCC4=CC(=O)CC[C@@H]4[C@H]3CC[C@@]21CC,normalized GFP fluorescence,[1],0.305
same,normalized DsRed fluorescence,[2],1.05
CNCCCN1c2ccccc2CCc2ccccc21,normalized GFP fluorescence,[1],0.0357
same,normalized DsRed fluorescence,[2],1.99
CC(=O)OCC(=O)[C@@]1(O)CC[C@H]2[C@@H]3CCC4=CC(=O)CC[C@]4(C)[C@H]3[C@@H](O)C[C@@]21C,normalized GFP fluorescence,[1],0.58
same,normalized DsRed fluorescence,[2],0.595
Clc1ccc(C(Cn2ccnc2)OCc2ccc(Sc3ccccc3)cc2)c(Cl)c1 (centres undefined) [Fenticonazole nitrate],normalized GFP fluorescence,[1],-0.002
same,normalized DsRed fluorescence,[2],0.0182
O=NN(CCCl)C(=O)NC1CCCCC1,normalized GFP fluorescence,[1],0.569
same,normalized DsRed fluorescence,[2],0.767
CCOc1cc2ncc(C#N)c(Nc3ccc(OCc4ccccn4)c(Cl)c3)c2cc1NC(=O)/C=C/CN(C)C [Neratinib (HKI-272)],normalized GFP fluorescence,[1],0.0386
same,normalized DsRed fluorescence,[2],0.921
Nc1ccn([C@H]2CC[C@@H](CO)O2)c(=O)n1,normalized GFP fluorescence,[1],0.265
same,normalized DsRed fluorescence,[2],0.779
CN1CCN(C2=Nc3cc(Cl)ccc3Nc3ccccc32)CC1 [Clozapine (Clozaril)],normalized GFP fluorescence,[1],0.0909
same,normalized DsRed fluorescence,[2],1.01
CC1=C(/C=C/C(C)=C/C=C/C(C)=C\C(=O)O)C(C)(C)CCC1 [Isotretinoin],normalized GFP fluorescence,[1],0.0743
same,normalized DsRed fluorescence,[2],1.06
CN1CCOC(c2ccccc2)c2ccccc2C1 (centres undefined),normalized GFP fluorescence,[1],0.242
same,normalized DsRed fluorescence,[2],0.81
